Reference: PubChem BioAssay (NCI)
The panel holds about 79,000 compounds, 15% with a hit somewhere; the sample as a whole holds those more often. Unmarked numbers belong to inactive results. The source made the active and inactive calls. Cut-off read from the data, not from the text of the source: active = growth inhibition above about 70%; inactive = the rest.

Assays:
[1] = NCI Yeast Anticancer Drug Screen. Data for the rad52 strain (AID 147);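 note: 0% = growth of vehicle-treated control cultures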; conditions: S. cerevisiae rad52 mutant growth inhibition, hits give high values
Outline: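 Genetically altered yeast (DNA damage repair defect) treated with compound; inhibition calculated relative to vehicle.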

[2] = NCI Yeast Anticancer Drug Screen. Data for the rad50EPP+ strain (AID 151);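 note: 0% = growth of vehicle-treated control cultures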; conditions: S. cerevisiae rad50 mutant strain, hits give high values
Outline: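 Strain rad50EPP+; compound exposure; % growth inhibition vs vehicle.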

[3] = NCI Yeast Anticancer Drug Screen. Data for the mgt1 strain (AID 153); conditions: S. cerevisiae mgt1 mutant growth inhibition, hits give high values
Outline: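 Read-out: yeast growth inhibition vs vehicle control. Strain mgt1, drawn from a panel altered in DNA damage repair or cell cycle control.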

[4] = NCI Yeast Anticancer Drug Screen. Data for the rad50 strain (AID 155);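 note: 0% = growth of vehicle-only cultures of the same strain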; conditions: S. cerevisiae rad50 strain growth inhibition, hits give high values
Outline: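 Vehicle-treated cultures provide the reference for the growth inhibition reported for compound-exposed, repair-deficient yeast.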

[5] = NCI Yeast Anticancer Drug Screen. Data for the mec2-1 strain (AID 157); conditions: S. cerevisiae mec2-1 strain, hits give high values
Outline: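 Cells of the genetically defined mec2-1 yeast strain are incubated with test compound. Inhibition of growth is calculated against vehicle-treated controls.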

[6] = NCI Yeast Anticancer Drug Screen. Data for the rad14 strain (AID 159);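 note: 0% = growth of vehicle-treated control cultures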; conditions: S. cerevisiae rad14 strain growth inhibition, hits give high values
Outline: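 Inhibition of growth is reported for a repair-deficient yeast mutant following compound treatment, calculated relative to cultures that received vehicle.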

[7] = NCI Yeast Anticancer Drug Screen. Data for the sgs1 mgt1 strain (AID 161);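 note: 0% = growth of cultures given vehicle only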; conditions: S. cerevisiae sgs1 mgt1 strain, hits give high values
Outline: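 Mutant yeast exposed to compound; growth scored against vehicle-only wells.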

[8] = NCI Yeast Anticancer Drug Screen. Data for the CLN2oe strain (AID 163);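 note: 0% = growth of vehicle-only control cultures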; conditions: S. cerevisiae CLN2oe strain, hits give high values
Outline: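 Strain altered in cell-cycle control, incubated with compound; growth compared to solvent-treated controls.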

[9] = NCI Yeast Anticancer Drug Screen. Data for the cln2 rad14 strain (AID 165);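 note: 0% = growth equal to vehicle treated cultures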; conditions: S. cerevisiae cln2 rad14 strain, hits give high values
Outline: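 The screen exposed genetically defined yeast (cln2 rad14) to test compounds and scored growth inhibition relative to vehicle-treated controls.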

[10] = NCI Yeast Anticancer Drug Screen. Data for the bub3 strain (AID 167); conditions: S. cerevisiae bub3 mutant strain, hits give high values
Outline: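 Mutant yeast screening strain plus compound; vehicle-treated cultures serve as the 0% inhibition reference.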

[11] = NCI Yeast Anticancer Drug Screen. Data for the wt2 strain (AID 169); conditions: S. cerevisiae wt2 strain growth inhibition, hits give high values
Outline: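 Steps: yeast strain treated with compound; growth recorded; inhibition calculated relative to cultures given vehicle alone.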

[12] = NCI Yeast Anticancer Drug Screen. Data for the mlh1 strain (AID 171);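 note: 0% = growth of vehicle-treated control cultures of the same strain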; conditions: S. cerevisiae mlh1 strain growth inhibition, hits give high values
Outline: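 Yeast screen: mutant strain plus compound, growth scored against vehicle control wells.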

[13] = NCI Yeast Anticancer Drug Screen. Data for the sgs1 strain (AID 173);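 note: 0% = growth of vehicle-only control cultures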; conditions: S. cerevisiae sgs1 mutant, hits give high values
Outline: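 Inhibition of yeast growth served as the measure. The mutant strain was treated with each compound, and growth was normalised to cultures receiving vehicle alone.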

[14] = NCI Yeast Anticancer Drug Screen. Data for the mlh1 rad18 strain (AID 175); conditions: S. cerevisiae mlh1 rad18 strain growth inhibition, hits give high values
Outline: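 Compound-treated yeast growth, normalised to vehicle controls. Strain bears defined DNA repair mutations.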

[15] = NCI Yeast Anticancer Drug Screen. Data for the rad18 strain (AID 177); conditions: S. cerevisiae rad18 mutant growth inhibition, hits give high values
Outline: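 Inhibition values reflect reduced yeast growth compared with vehicle-treated controls, using a strain engineered with a DNA damage repair defect.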

[16] = at 5.0 µM (retest, dose inferred, filed as 0.5)
[17] = at 50.0 µM (retest, dose inferred, filed as 5.0)

Structure (SMILES): CCCCCCC(O)CNCc1ccnc2ccc(OC)cc12 (stereo not drawn)
- growth inhibition ([1]; at 1.2 µM): 5%
- growth inhibition ([1]; at 3.7 µM): 12%
- growth inhibition ([1]; at 11.0 µM): 22%
- growth inhibition ([1]; at 33.0 µM): 35%
- growth inhibition ([1]; at 100.0 µM): 52%
- growth inhibition ([2]; at 1.2 µM): 1%
- growth inhibition ([2]; at 3.7 µM): 2%
- growth inhibition ([2]; at 11.0 µM): 4%
- growth inhibition ([2]; at 33.0 µM): 0%
- growth inhibition ([2]; at 100.0 µM): 2%
- growth inhibition ([3]; at 1.2 µM): 1%
- growth inhibition ([3]; at 3.7 µM): 4%
- growth inhibition ([3]; at 11.0 µM): 17%
- growth inhibition ([3]; at 33.0 µM): 38%
- growth inhibition ([3]; at 100.0 µM): 51%
- growth inhibition ([4]; at 1.2 µM): 5%
- growth inhibition ([4]; at 3.7 µM): 13%
- growth inhibition [4, 16]: 8%
- growth inhibition ([4]; at 11.0 µM): 11%
- growth inhibition ([4]; at 33.0 µM): 31%
- growth inhibition [4, 17]: 51%
- growth inhibition ([4]; at 50.0 µM): 76.8% (active)
- growth inhibition ([4]; at 100.0 µM): 54%
- growth inhibition ([5]; at 1.2 µM): 4%
- growth inhibition ([5]; at 3.7 µM): 13%
- growth inhibition [5, 16]: 7%
- growth inhibition ([5]; at 11.0 µM): 15%
- growth inhibition ([5]; at 33.0 µM): 29%
- growth inhibition [5, 17]: 43%
- growth inhibition ([5]; at 50.0 µM): 53.4%
- growth inhibition ([5]; at 100.0 µM): 46%
- growth inhibition ([6]; at 1.2 µM): 13%
- growth inhibition ([6]; at 3.7 µM): 32%
- growth inhibition ([6]; at 11.0 µM): 33%
- growth inhibition ([6]; at 33.0 µM): 33%
- growth inhibition ([6]; at 100.0 µM): 49%
- growth inhibition [7, 16]: 23%
- growth inhibition [7, 17]: 61%
- growth inhibition ([7]; at 50.0 µM): 83.5% (active)
- growth inhibition ([8]; at 1.2 µM): 9%
- growth inhibition ([8]; at 3.7 µM): 12%
- growth inhibition ([8]; at 11.0 µM): 39%
- growth inhibition ([8]; at 33.0 µM): 49%
- growth inhibition ([8]; at 100.0 µM): 56%
- growth inhibition [9, 16]: 14%
- growth inhibition [9, 17]: 43%
- growth inhibition ([9]; at 50.0 µM): 72.2% (active)
- growth inhibition ([10]; at 1.2 µM): 1%
- growth inhibition ([10]; at 3.7 µM): 8%
- growth inhibition [10, 16]: 20%
- growth inhibition ([10]; at 11.0 µM): 24%
- growth inhibition ([10]; at 33.0 µM): 44%
- growth inhibition [10, 17]: 63%
- growth inhibition ([10]; at 50.0 µM): 83.7% (active)
- growth inhibition ([10]; at 100.0 µM): 63%
- growth inhibition ([11]; at 1.2 µM): 4%
- growth inhibition ([11]; at 3.7 µM): 8%
- growth inhibition ([11]; at 11.0 µM): 9%
- growth inhibition ([11]; at 33.0 µM): 14%
- growth inhibition ([11]; at 100.0 µM): 28%
- growth inhibition ([12]; at 1.2 µM): 5%
- growth inhibition ([12]; at 3.7 µM): 9%
- growth inhibition ([12]; at 11.0 µM): 15%
- growth inhibition ([12]; at 33.0 µM): 18%
- growth inhibition ([12]; at 100.0 µM): 35%
- growth inhibition ([13]; at 1.2 µM): 6%
- growth inhibition ([13]; at 3.7 µM): 12%
- growth inhibition ([13]; at 11.0 µM): 18%
- growth inhibition ([13]; at 33.0 µM): 29%
- growth inhibition ([13]; at 100.0 µM): 56%
- growth inhibition [14, 16]: 21%
- growth inhibition [14, 17]: 61%
- growth inhibition ([14]; at 50.0 µM): 52.2%
- growth inhibition ([15]; at 1.2 µM): 7%
- growth inhibition ([15]; at 3.7 µM): 12%
- growth inhibition ([15]; at 11.0 µM): 8%
- growth inhibition ([15]; at 33.0 µM): 19%
- growth inhibition ([15]; at 100.0 µM): 30%
